Assay results published in PubChem BioAssay (EPA / NIEHS).
Active and inactive are the calls of the source. The calls were made as follows: active = hit-call score of the fitted dose curve at least 0.9, where 1 is the maximum; inactive = score below 0.9.

Read-out: Tumor necrosis factor receptor superfamily member 6 (Homo sapiens) (UniProt P25445)
Experiment: LTEA_HepaRG_FAS: Life Technologies and Expression Analysis (LTEA) Assay for Fas cell surface death receptor (FAS) using HepaRG (AID 2283447)
Details: mRNA level, 48 h; actives raise or lower the signal
Method in brief: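 FAS transcript level was measured by TaqMan qRT-PCR against three housekeeping genes after 48 h chemical exposure. Cells were HepaRG, 0.5% DMSO vehicle, with a top concentration of 100 uM and half-log dilutions over eight points, in duplicate.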

Fatty acid synthase (Homo sapiens), sequence (P49327 whole entry, looked up): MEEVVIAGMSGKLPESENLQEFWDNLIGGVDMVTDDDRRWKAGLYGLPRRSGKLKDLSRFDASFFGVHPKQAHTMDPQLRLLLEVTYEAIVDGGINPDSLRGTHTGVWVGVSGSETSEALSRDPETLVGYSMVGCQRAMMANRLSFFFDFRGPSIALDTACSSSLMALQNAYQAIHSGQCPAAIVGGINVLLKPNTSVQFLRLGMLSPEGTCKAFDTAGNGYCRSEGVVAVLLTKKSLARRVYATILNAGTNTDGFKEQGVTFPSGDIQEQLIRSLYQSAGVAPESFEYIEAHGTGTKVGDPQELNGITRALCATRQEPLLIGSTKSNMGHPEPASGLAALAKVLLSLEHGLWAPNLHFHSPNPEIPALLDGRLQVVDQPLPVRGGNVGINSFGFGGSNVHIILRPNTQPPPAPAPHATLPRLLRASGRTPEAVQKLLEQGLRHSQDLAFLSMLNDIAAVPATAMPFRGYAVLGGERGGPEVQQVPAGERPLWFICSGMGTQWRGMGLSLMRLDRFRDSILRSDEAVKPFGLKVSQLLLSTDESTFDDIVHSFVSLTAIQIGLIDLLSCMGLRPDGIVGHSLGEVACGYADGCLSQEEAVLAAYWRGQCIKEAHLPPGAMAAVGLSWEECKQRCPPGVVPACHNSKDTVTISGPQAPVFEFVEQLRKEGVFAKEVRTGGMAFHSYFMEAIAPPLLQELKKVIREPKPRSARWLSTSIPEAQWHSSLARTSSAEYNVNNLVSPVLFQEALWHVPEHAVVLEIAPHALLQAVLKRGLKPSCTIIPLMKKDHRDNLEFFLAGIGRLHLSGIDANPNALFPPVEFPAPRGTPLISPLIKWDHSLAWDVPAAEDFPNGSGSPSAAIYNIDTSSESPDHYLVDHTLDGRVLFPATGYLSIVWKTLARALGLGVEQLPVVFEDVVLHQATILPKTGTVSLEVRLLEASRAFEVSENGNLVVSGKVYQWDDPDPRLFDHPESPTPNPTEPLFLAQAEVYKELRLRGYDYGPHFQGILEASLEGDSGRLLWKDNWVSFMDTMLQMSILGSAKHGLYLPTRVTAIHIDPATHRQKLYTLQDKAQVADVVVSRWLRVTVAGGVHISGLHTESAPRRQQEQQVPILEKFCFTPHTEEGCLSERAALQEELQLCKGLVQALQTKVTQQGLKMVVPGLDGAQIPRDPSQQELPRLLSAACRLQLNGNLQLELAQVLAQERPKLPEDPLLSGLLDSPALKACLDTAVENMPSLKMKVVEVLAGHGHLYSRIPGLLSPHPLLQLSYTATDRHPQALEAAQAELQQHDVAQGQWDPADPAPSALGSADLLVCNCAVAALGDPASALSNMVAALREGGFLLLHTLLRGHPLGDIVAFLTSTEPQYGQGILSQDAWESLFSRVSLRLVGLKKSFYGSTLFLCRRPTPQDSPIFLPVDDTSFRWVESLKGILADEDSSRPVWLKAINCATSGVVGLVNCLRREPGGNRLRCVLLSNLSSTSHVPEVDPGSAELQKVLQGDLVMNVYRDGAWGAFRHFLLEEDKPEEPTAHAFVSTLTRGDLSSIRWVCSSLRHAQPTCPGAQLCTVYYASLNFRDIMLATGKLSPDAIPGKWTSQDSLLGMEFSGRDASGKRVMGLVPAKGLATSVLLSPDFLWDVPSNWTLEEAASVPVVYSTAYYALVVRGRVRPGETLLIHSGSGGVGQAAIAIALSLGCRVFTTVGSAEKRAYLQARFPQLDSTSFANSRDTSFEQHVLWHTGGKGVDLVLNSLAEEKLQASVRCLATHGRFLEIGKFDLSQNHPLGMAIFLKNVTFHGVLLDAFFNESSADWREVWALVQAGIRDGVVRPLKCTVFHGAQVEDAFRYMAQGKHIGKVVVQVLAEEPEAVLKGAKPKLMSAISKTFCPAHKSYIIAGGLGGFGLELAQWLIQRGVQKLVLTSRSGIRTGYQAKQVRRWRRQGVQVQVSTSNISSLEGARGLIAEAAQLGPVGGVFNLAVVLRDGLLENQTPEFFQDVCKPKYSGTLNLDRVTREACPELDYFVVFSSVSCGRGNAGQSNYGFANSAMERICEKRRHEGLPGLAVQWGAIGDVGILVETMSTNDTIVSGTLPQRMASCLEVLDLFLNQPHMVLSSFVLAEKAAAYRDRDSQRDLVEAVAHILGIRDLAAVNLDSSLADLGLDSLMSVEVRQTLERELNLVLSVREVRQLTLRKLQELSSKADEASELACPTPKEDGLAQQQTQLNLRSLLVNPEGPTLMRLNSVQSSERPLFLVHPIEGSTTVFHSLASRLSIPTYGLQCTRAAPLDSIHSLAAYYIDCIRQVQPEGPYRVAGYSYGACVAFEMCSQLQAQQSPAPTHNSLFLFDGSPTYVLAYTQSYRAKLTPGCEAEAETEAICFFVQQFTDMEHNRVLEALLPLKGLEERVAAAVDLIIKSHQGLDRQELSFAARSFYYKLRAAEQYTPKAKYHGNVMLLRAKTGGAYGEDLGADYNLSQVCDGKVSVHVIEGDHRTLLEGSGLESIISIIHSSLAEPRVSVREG

| Structure (SMILES) | outcome | AC50 |
| --- | --- | --- |
| O=C(O)Cn1c(=O)n(Cc2ccc(Br)cc2F)c(=O)c2ccc(Cl)cc21 | inactive |  |
| O=c1c(-c2ccc(O)cc2)coc2cc(O)cc(O)c12 | inactive |  |
| Cc1c2ccccc2c(C)c2c1ccc1ccccc12 |  | 66.1 µM (active) |
| CCCCCCCCOC(=O)c1cc(O)c(O)c(O)c1 | inactive |  |
| O=CCCCC=O | inactive |  |
| Cc1cc2c(cc1C(F)(F)F)N(C(=O)Nc1ccc(Oc3cccnc3C)nc1)CC2 |  | 78.5 µM (active) |
| CC(C)(C)c1cc(/C=C2\SC(N)=NC2=O)cc(C(C)(C)C)c1O | inactive |  |
| NCc1cccc(C2CCN(C(=O)c3ccc(C#Cc4ccccc4F)o3)CC2)c1 | inactive |  |
| NC(=O)c1nc(-c2cccc(-c3cc(F)ccc3OCC(F)(F)C(F)(F)F)c2)n[nH]1 | inactive |  |
| Cc1occc1C(=O)Nc1ccc(C(=O)N2CCC(F)(F)/C(=C\C(=O)N3CCC(N4CCCCC4)CC3)c3ccccc32)cc1 | inactive |  |
| COc1cc(C(=O)NC2CCN(C)CC2)ccc1Nc1ncc2c(n1)N(C1CCCC1)CC(F)(F)C(=O)N2C |  | 9.78 µM (active) |
| CCCCCCCCCCCC[N+](C)(C)C |  | 82.5 µM (active) |
| Cc1ccc2oc(CN(Cc3ccccc3)C(=O)Nc3c(F)cc(F)cc3F)c(-c3ccc(Cl)cc3)c2c1 | inactive |  |
| CCCCCCCCCCCO | inactive |  |
| O=C(Nc1ccc(Cl)cc1)Nc1ccc(Cl)c(Cl)c1 |  | 23.1 µM (active) |
| COCC(C)OCC(C)OCC(C)O (stereo unspecified) | inactive |  |
| CN(C[C@@H](CC[N+]12CCC(C3CCCCC3)(CC1)CC2)c1ccc(Cl)c(Cl)c1)C(=O)c1cc(C(F)(F)F)cc(C(F)(F)F)c1 |  | 93.8 µM (active) |
| CCCCOC(=O)CC(CC(=O)OCCCC)(OC(C)=O)C(=O)OCCCC | inactive |  |
| O=C(O)c1ccccc1C(=O)OCc1ccccc1 | inactive |  |

| Structure (SMILES) | outcome | AC50 |
| --- | --- | --- |
| CN1C(=O)CC[C@H]1c1cccnc1 | inactive |  |
| CC(=O)N1CCN(c2ccc(OC[C@H]3CO[C@](Cn4ccnc4)(c4ccc(Cl)cc4Cl)O3)cc2)CC1 |  | 89.3 µM (active) |
| CCCCOC(=O)c1ccc(O)cc1 | inactive |  |
| O=C1c2ccccc2C(=O)N1CCc1noc(-c2ccc(CN3CCCCCC3)s2)n1 | inactive |  |
| OC12N=C(c3ccccc3)SC1Cc1cc(Cl)ccc12 (stereo unspecified) | inactive |  |
| C[C@]12CC[C@@H]3c4ccc(O)cc4CC[C@H]3[C@@H]1CC[C@H]2O | inactive |  |
| COc1cccc([C@H](O)C2CCN(CCc3ccc(F)cc3)CC2)c1OC | inactive |  |
| CN(C)c1ccc(C(=C2C=CC(=[N+](C)C)C=C2)c2ccc(N(C)C)cc2)cc1 | inactive |  |
| CN1C(=O)N(c2ccccc2Br)Cc2cnc(Nc3ccc4c(c3)OCC(CO)O4)nc21 (stereo unspecified) |  | 90.4 µM (active) |
| Oc1ccc2ccccc2c1 | inactive |  |
| CCCCCCCC[Si](OCC)(OCC)OCC | inactive |  |
| Clc1cc(Cl)c2c(c1)N=C1CCCCCN1C2 | inactive |  |
| Clc1ccccc1C(c1ccccc1)(c1ccccc1)n1ccnc1 | inactive |  |
| CC(C)(O)c1ccc(CNC(=O)c2cccnc2Oc2ccc3nonc3c2)cc1 | inactive |  |
| O=C1CCC(C2CCCCC2)CC1 | inactive |  |
| CC(C)(c1cc(Br)c(O)c(Br)c1)c1cc(Br)c(O)c(Br)c1 |  | 92.5 µM (active) |
| Cc1oc2c(NC(=O)c3c(Cl)cccc3Cl)cccc2c1C(C)(C)O | inactive |  |
| O=C(O)Cc1cc(I)c(Oc2ccc(O)c(I)c2)c(I)c1 |  | 88.6 µM (active) |
| CCCCCCCCN(C)CCCCCCCC | inactive |  |

Read-out: Fatty acid synthase (Homo sapiens) (UniProt P49327)
Experiment: LTEA_HepaRG_FASN: Life Technologies and Expression Analysis (LTEA) Assay for Fatty Acid Synthase (FASN) using HepaRG (AID 2283448);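 as to AC50: differentiated human HepaRG liver cells in serum-free induction medium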
Details: mRNA level, 48 h; actives raise or lower the signal
Method in brief: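 Differentiated HepaRG cells in serum-free induction medium exposed 48 h in duplicate to eight half-log concentrations, top 100 uM, 0.5% DMSO. FASN mRNA by qRT-PCR normalised to ACTB, GAPDH, POLR2A; bidirectional fit versus DMSO.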

| Structure (SMILES) | outcome | AC50 |
| --- | --- | --- |
| O=C(O)Cn1c(=O)n(Cc2ccc(Br)cc2F)c(=O)c2ccc(Cl)cc21 | inactive |  |
| O=c1c(-c2ccc(O)cc2)coc2cc(O)cc(O)c12 | inactive |  |
| Cc1c2ccccc2c(C)c2c1ccc1ccccc12 |  | 51 µM (active) |
| CCCCCCCCOC(=O)c1cc(O)c(O)c(O)c1 | inactive |  |
| O=CCCCC=O | inactive |  |
| Cc1cc2c(cc1C(F)(F)F)N(C(=O)Nc1ccc(Oc3cccnc3C)nc1)CC2 | inactive |  |
| CC(C)(C)c1cc(/C=C2\SC(N)=NC2=O)cc(C(C)(C)C)c1O |  | 12.2 µM (active) |
| NCc1cccc(C2CCN(C(=O)c3ccc(C#Cc4ccccc4F)o3)CC2)c1 |  | 50 µM (active) |
| NC(=O)c1nc(-c2cccc(-c3cc(F)ccc3OCC(F)(F)C(F)(F)F)c2)n[nH]1 |  | 79 µM (active) |
| Cc1occc1C(=O)Nc1ccc(C(=O)N2CCC(F)(F)/C(=C\C(=O)N3CCC(N4CCCCC4)CC3)c3ccccc32)cc1 |  | 19.4 µM (active) |
| COc1cc(C(=O)NC2CCN(C)CC2)ccc1Nc1ncc2c(n1)N(C1CCCC1)CC(F)(F)C(=O)N2C |  | 46.5 µM (active) |
| CCCCCCCCCCCC[N+](C)(C)C |  | 80.9 µM (active) |
| Cc1ccc2oc(CN(Cc3ccccc3)C(=O)Nc3c(F)cc(F)cc3F)c(-c3ccc(Cl)cc3)c2c1 | inactive |  |
| CCCCCCCCCCCO | inactive |  |
| O=C(Nc1ccc(Cl)cc1)Nc1ccc(Cl)c(Cl)c1 |  | 17.5 µM (active) |
| COCC(C)OCC(C)OCC(C)O (stereo unspecified) | inactive |  |
| CN(C[C@@H](CC[N+]12CCC(C3CCCCC3)(CC1)CC2)c1ccc(Cl)c(Cl)c1)C(=O)c1cc(C(F)(F)F)cc(C(F)(F)F)c1 |  | 13 µM (active) |
| CCCCOC(=O)CC(CC(=O)OCCCC)(OC(C)=O)C(=O)OCCCC | inactive |  |
| O=C(O)c1ccccc1C(=O)OCc1ccccc1 | inactive |  |

| Structure (SMILES) | outcome | AC50 |
| --- | --- | --- |
| CN1C(=O)CC[C@H]1c1cccnc1 | inactive |  |
| CC(=O)N1CCN(c2ccc(OC[C@H]3CO[C@](Cn4ccnc4)(c4ccc(Cl)cc4Cl)O3)cc2)CC1 |  | 26.1 µM (active) |
| CCCCOC(=O)c1ccc(O)cc1 | inactive |  |
| O=C1c2ccccc2C(=O)N1CCc1noc(-c2ccc(CN3CCCCCC3)s2)n1 | inactive |  |
| OC12N=C(c3ccccc3)SC1Cc1cc(Cl)ccc12 (stereo unspecified) |  | 2.18 µM (active) |
| C[C@]12CC[C@@H]3c4ccc(O)cc4CC[C@H]3[C@@H]1CC[C@H]2O | inactive |  |
| COc1cccc([C@H](O)C2CCN(CCc3ccc(F)cc3)CC2)c1OC | inactive |  |
| CN(C)c1ccc(C(=C2C=CC(=[N+](C)C)C=C2)c2ccc(N(C)C)cc2)cc1 |  | 3.9 µM (active) |
| CN1C(=O)N(c2ccccc2Br)Cc2cnc(Nc3ccc4c(c3)OCC(CO)O4)nc21 (stereo unspecified) |  | 78.3 µM (active) |
| Oc1ccc2ccccc2c1 | inactive |  |
| CCCCCCCC[Si](OCC)(OCC)OCC | inactive |  |
| Clc1cc(Cl)c2c(c1)N=C1CCCCCN1C2 | inactive |  |
| Clc1ccccc1C(c1ccccc1)(c1ccccc1)n1ccnc1 |  | 23.1 µM (active) |
| CC(C)(O)c1ccc(CNC(=O)c2cccnc2Oc2ccc3nonc3c2)cc1 | inactive |  |
| O=C1CCC(C2CCCCC2)CC1 | inactive |  |
| CC(C)(c1cc(Br)c(O)c(Br)c1)c1cc(Br)c(O)c(Br)c1 | inactive |  |
| Cc1oc2c(NC(=O)c3c(Cl)cccc3Cl)cccc2c1C(C)(C)O |  | 31.2 µM (active) |
| O=C(O)Cc1cc(I)c(Oc2ccc(O)c(I)c2)c(I)c1 |  | 50 µM (active) |
| CCCCCCCCN(C)CCCCCCCC | inactive |  |
